Laboratory results as given in PubChem BioAssay AID588 (National Center for Advancing Translational Sciences (NCATS), 2007).
Screen size: about 59,000 compounds; about 25 (0.04%) were called active. The rule behind the calls is not given here. The sample as a whole holds a higher share of actives than the screen did.

Test: qHTS Assay for Spectroscopic Profiling in Resorufin Spectral Region
Conditions: Compound fluorescence, resorufin region 547/598 nm, buffer
Excerpt: NIH Molecular Libraries Screening Centers Network [MLSCN] NIH Chemical Genomics Center [NCGC] […] Occasionally, the artifactual effect may originate from the compound#s own spectral or other biophysical properties which generally tend to track its assay concentration. Pre-screening/profiling the library with respect to the compounds# spectral properties should help one exclude false positives early on. While the most informative fluorescent profiling data set is obtained by performing a full excitation and emission scan of each well by using a monochromator-based plate reader, such an approach is practical only on a very limited scale as scanning each well requires long time. An alternative approach, applied here, is to perform plate reader scans using selected excitation and emission wavelength pairs to generate a multidimensional relational database that correlates compound concentration and the respective relative fluorescence intensity at a given wavelength set. A standard curve of resorufin present on each plate as six-point concentration series, was used to compute a normalized fluorescence response, termed dye-equivalent concentration, for each compound at each concentration.
NCGC Assay Protocol Summary: Buffer: 100 mM Tris buffer, pH 8.0 Dye standard plate: The wells in columns 1 through 4 of a Kalypsys polypropylene 1536-well compound plate were filled with standard solutions of fluorophore corresponding to the spectral region of interest. Solutions of resorufin were placed in the following wells: M1, N1: 3 mM, M2, N2: 300 uM, M3, N3: 30 uM, M4, N4: zero (DMSO), O1, P1: 3 uM, O2, P2: […], O3, P3: 300 nM, O4, P4: zero (DMSO). Assay Steps: Six uL of buffer were dispensed to 1536-well Greiner black plates. Compounds and dye standards (23 nL) were transferred via Kalypsys PinTool. The plates were incubated for 15 min at room temperature, and then read on ViewLux (Perkin-Elmer) High-throughput CCD imager using 547 nm and 598 nm excitation and emission filter set. Keywords: NIH Roadmap, MLSCN, MLI, MLSMR, qHTS, NCGC, Resorufin, Fluorescent Profiling.

Max dye-equivalent concentration, inactive:
O=C(c1ccco1)N1CCC[C@@]2(CCN(Cc3nccs3)C2)C1, Cc1nc2ccccc2cc1O, Cc1cc(C(F)(F)F)c(C#N)c(SCC(=O)NC2CC2)n1, Cc1ccc(CNC(=O)C2CC(=O)N(C3CCCCCCC3)C2)cc1 (centres undefined), CC(C)(CNCC(O)c1ccccc1)N1CCOCC1 (centres undefined), Cc1ccc(F)cc1NC(=O)c1cccc(N(C)C)c1, COc1cccc(Cn2c(=O)c(-c3cc(F)cc(F)c3)nc3cnc(OC)nc32)c1, CCCCNC(=O)c1ccccc1NC(=O)c1ccccc1N(C)S(C)(=O)=O, C=CCn1c(COc2ccccc2C)nnc1SCC(=O)O, O=C(CSc1nc2ccccc2[nH]1)c1cccs1, Cn1c(=NC(=O)c2cnccn2)sc2ccccc21, N#CC1=C(N)Oc2n[nH]c(CSc3ccccc3)c2C12C(=O)Nc1ccccc12 (centres undefined), Cc1cnc(CNc2cc(-c3c(C)noc3C)ncn2)cn1, c1ccc2c(Nc3ccncc3)nc(-c3ccc4c(c3)OCO4)nc2c1, Nc1ccc2[nH]cc(CCC(=O)O)c2c1, CCOc1cc(C2C(C(=O)OC)=CN(C3CCCC3)C=C2C(=O)OC)cc(Br)c1O, COc1ccc(-n2ncc3c(N4CCc5ccccc54)ncnc32)cc1, COCCNc1ncnc2ccc(-c3ccccc3CN(C)C)cc12, Cc1nc2cnc(N3CCN(C)CC3)nc2n(CCC#N)c1=O, C=CCn1c(SCc2csc(C)n2)nc2scc(-c3ccc(C)o3)c2c1=O, CCOC(=O)N1CCC(Nc2c(NCCCN3CCN(c4ccc(OC)cc4)CC3)c(=O)c2=O)CC1, COc1ccc(CC(NC(C)=O)C(=O)NC2CCN(C(=O)Nc3ccc(C#N)cc3)CC2)cc1OC (centres undefined), CC(=O)OCc1cc(=O)n(C)c(=O)n1C, O=C(O)C1CC=C(Cl)CC1C(=O)NCc1ccccc1 (centres undefined), COc1cccc2cc(C(=O)N(C)C)c(=O)oc12, Cc1cc(=O)n2nc(N3CCCC(C(=O)NCCC4=CCCCC4)C3)sc2n1 (centres undefined), CCOC(=O)Nc1ccc2c(c1)N(C(=O)CN1CCN3CCCC3C1)c1ccccc1CC2 (centres undefined), CCOc1ccc(Cn2c(SCCCCC#N)nc3c2c(=O)n(C)c(=O)n3C)cc1OCC, CCCCOc1ccc(C(C)(O)CCN2CCOCC2)cc1 (centres undefined), Cc1cccc(NC(=O)CSc2nc3c(c(=O)[nH]2)CCC3)c1C, CCN(Cc1ccncc1)C(=O)[C@@H](CO)c1ccccc1, CCC(=O)Nc1cccc(NC(=O)CSc2nnnn2C2CCCC2)c1, Cc1ccc(CNC(=O)CN2CCN(Cc3ccc(Cl)cc3)C2=O)cc1, Cc1ccc(C(=O)CS(C)(=O)=O)cc1, CCCOc1ccccc1-c1nc(SCCC(=O)O)n[nH]1, COc1cc(OC)cc(C(=O)NCCSCc2ccco2)c1, COc1cccc(C(=O)c2cc3ccc(O)cc3oc2=O)c1, COCCN(C(=O)CCC(=O)Nc1ccccn1)C(C(=O)NCCC(C)C)c1ccc(OC)cc1 (centres undefined), CCC(=O)NC(=Nc1nc2ccccc2s1)NC(=O)CC, O=C(CSc1nc2ccccc2o1)N1CCN(c2ccccc2)CC1, Cc1nc2ccc(S(=O)(=O)NCC(=O)O)cc2s1, CCCC(=O)Nc1cc(OCC)c(NC(=O)NC2CCCCC2)cc1OCC, COc1cc(-c2noc(C3CCCN(S(=O)(=O)c4cccc(Cl)c4)C3)n2)cc(OC)c1OC (centres undefined), CCc1c(C)nc2ncnn2c1N1CCC(C(=O)NCc2ccc3c(c2)OCO3)CC1, Cc1cc(C)c2nc(N3CCCC3)c(C#N)cc2c1, COc1cc(C(=O)Nc2oc(-c3ccccc3)c(-c3ccccc3)c2C#N)cc(OC)c1OC, COc1ccc(-c2c3c(=O)n(C)c(=O)n(C)c3cn2NC(C)=O)cc1, Cc1cccc2nc(CNc3ccc(F)cc3)cn12, CC(=O)N1CCC(C(=O)Nc2nc(-c3ccccc3)ns2)CC1, C=CCn1c(SCc2nnc(-c3ccccc3)o2)nnc1C(O)c1ccccc1 (centres undefined), CCOC(=O)N1CCN(C(=O)c2nn(-c3ccc(C)cc3)c(=O)c3c2c2ccccc2n3C)CC1, CCC(C)Sc1nc2c(c(=O)[nH]c(=O)n2C)n1CC(O)COc1cccc2ccccc12 (centres undefined), NS(=O)(=O)c1cc2c(cc1Cl)NC(C(Cl)Cl)NS2(=O)=O (centres undefined), CN(C)c1ccc(-c2nc(NCCN3CCOCC3)c3ccccc3n2)cc1, Cc1ccc(NC(=O)NCC(c2cccnc2)N2CCOCC2)cc1 (centres undefined), O=C(NCCN=C1NS(=O)(=O)c2ccccc21)c1ccc(S(=O)(=O)N2CCOCC2)cc1, CCOC(=O)N1CCN(C(=O)CSc2nnc(-c3c[nH]c4ccccc34)n2CCOC)CC1, C=CCC(NCCCO)c1cccc(OC)c1OC (centres undefined), CCC(C(=O)N1CCOCC1)n1c(C(=O)OC)cc2occc21 (centres undefined), COc1cccc(OCC(O)CN2CCN(CCO)CC2)c1 (centres undefined), COc1ccccc1N1CC(O)=C(c2nc3ccccc3s2)C1=N, O=C(Cn1c(=S)nc2ccccn21)N1CCc2ccccc2C1, O=C1C(=O)N(CCN2CCOCC2)C(c2ccccn2)/C1=C(/O)c1ccc(Cl)cc1 (centres undefined), CCN(CC)Cc1c(C(=O)OC)nnn1-c1nonc1N, Cc1c(C(=O)CN2CCOCC2)[nH]c2ccccc12, CCN1C(=O)/C(=C\N2CCN(c3cccc(Cl)c3)CC2)SC1=S, COc1cc(OC)c(C(=O)NC2CC(C)(C)NC(C)(C)C2)cc1OC, Cc1cc(N2C(=O)c3ccc(C(=O)NCc4ccccc4)cc3C2=O)no1, CCOCC(=O)Nc1cc(OC)c(Cl)cc1OC, Cc1cccc(C)c1NC(=O)CCCSc1nnc(-c2ccco2)n1-c1ccccc1, CCN(CC(=O)NC(C)C)C(=O)CCNC(=O)c1ccc(Cl)cc1, Cn1cccc1C(=O)N1CCC[C@@]2(CCN(Cc3nccs3)C2)C1, COCCn1c(=O)c(-c2ccccc2)nc2cnc(N3CCOCC3)nc21, O=C(c1ccc2c(c1)C(=O)N(c1ccc(Cl)cc1)C2=O)N1CCN(c2ccccn2)CC1, COc1cc2[nH]c(=O)n(CCC(=O)NC3CCN(Cc4ccccc4)CC3)c(=O)c2cc1OC, CC1(CCC(=O)OC2CCCCC2)OCCO1, CCCCc1cc(=O)oc2cc(C)cc(OCc3nn[nH]n3)c12, O=C(CCCn1c(SCC(=O)c2ccc(F)cc2)nc2ccccc2c1=O)NCc1ccco1, Cc1cc(C)cc(OCc2nnc(SCC(=O)OC3CCCCC3)o2)c1, CCOc1ccc(N(CC(=O)NCc2ccc(OC)cc2)S(=O)(=O)c2c(C)noc2C)cc1, COC(=O)c1ccc(NC(=O)CSc2nnc(CNc3ccc(OC)cc3)n2C)cc1, COc1ccc(CN2C(=O)CN=C2Nc2ccc(C)cc2C)cc1, CCCOC(=O)C1=C(C)NC2=C(C(=O)C(C(=O)OC)C(C)C2)C1c1ccc(N(C)C)cc1 (centres undefined), NCCNCC1CCNCC1, COc1ccc2[nH]c3ccc(OC)cc3c2c1, Cc1nc(NC(CC(C)C)C(=O)O)c2nc(C)oc2n1 (centres undefined), CCNc1ncc2nc(CCc3ccccc3)c(=O)n(-c3ccc(OC)cc3)c2n1, CCN(CC)P(=O)(C(NC(=O)OC)C(F)(F)C(F)(F)C(F)(F)C(F)F)N(CC)CC (centres undefined), O=S(=O)(NCc1ccccn1)c1ccc(Br)s1, NS(=O)(=O)c1cc(Cl)c(Cl)c(S(N)(=O)=O)c1, O=c1cc(-c2ccccc2)nc(N2CCCCC2)[nH]1, Cc1ccc(N2CCN(c3ccc(C)cc3)C2c2ccccn2)cc1, CCOC(=O)N1CCN(C(=O)Cc2ccc(-n3c(=S)[nH]c4ccccc4c3=O)cc2)CC1, CCOc1ccccc1/C=c1\sc2nc(-c3ccco3)nn2c1=O
